According to PubChem BioAssay (EPA / NIEHS):
Calls of active or inactive are those of the source. How the source made its calls: active means hit-call score of the fitted dose curve at least 0.9, where 1 is the maximum; inactive means score below 0.9.

Each compound was assayed on Urokinase-type plasminogen activator receptor (uPAR), PLAUR (gene 5329) (assay: BSK_BE3C_uPAR: BioMAP Diversity Plus: BE3C Assay for Urokinase-type plasminogen activator receptor (uPAR) Biomarker Activity (AID 2283039;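 on outcome: cells exposed to compound for one day before measurement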)). Conditions: primary human bronchial epithelial cells; actives raise or lower the signal.
Protocol: BSK_BE3C is a cell-based, multiplexed-readout assay that uses bronchial epithelial cell, a human lung primary cell, with measurements taken at 24 hours after chemical dosing in a 96-well plate.BSK_BE3CAR is an assay component measured in the BSK_BE3C assay. It measures uPAR antibody related to regulation of gene expression using ELISA technology.Data from the assay component BSK_BE3CAR was analyzed into 1 assay endpoint. This assay endpoint, BSK_BE3CAR, was analyzed with bidirectional fitting relative to DMSO as the negative control and baseline of activity. Using a type of binding reporter, gain or loss-of-signal activity can be used to understand changes in the signaling as they relate to the gene PLAUR. Furthermore, this assay endpoint can be referred to as a primary readout, because this assay has produced multiple assay endpoints where this one serves a signaling function. To generalize the intended target to other relatable targets, this assay endpoint is annotated to the cytokine intended target family, where the subfamily is plasmogen activator.
The levels of cell surface (or secreted, indicated by the prefix "s") biomarker endpoints were measured by ELISA. Overt cytotoxicity to cells in confluent adherent cultures (all systems other than the BT system) was assessed by measuring total protein levels using sulforhodamine B (SRB) staining in parallel cultures at the time of biomarker measurements, indicated as SRB endpoints. For proliferation assays for adherent cell types, individual cell types are cultured at sub-confluence and relative cell numbers quantified by SRB staining at time points optimized for each system (48 h: 3C and CASM3C systems; 72 h: BT and HDF3CGF systems; 96 h: SAg system). SRB was performed by staining cells with 0.1% SRB after fixation with 10% TCA and reading wells at 560 nm.Viability and proliferation of PBMC (T cells) was quantified by Alamar Blue reduction for the SAg and BT systems. For PBMC viability (referred to as PBMC Cytotoxicity within the assay endpoint names), cells were plated (75,000/well in a 96-well plate) and then chemical samples added for 1 h before addition of activators, SEB and TSST-1 (20 ng/mL final concentration each). Cells were incubated for 90 h. Then, Alamar Blue (20 uL/well) (Invitrogen, Cat DAL1100) was added for 6 h, and the plates were read with a fluorescence microplate reader at 546/580 nm (excitation/emission). For PBMC proliferation, cells were plated and activated as above but incubated for only 16 h prior to addition of Alamar Blue. Plates were read after 6 h.

Row | Compound | outcome | AC50
1 | OCC(CO)(CO)CO | inactive | 
2 | O=C(Cl)C(F)(F)C(F)(F)C(F)(F)C(=O)Cl | inactive | 
3 | CC(C)CC(C)O (stereo not given) | inactive | 
4 | CCCc1ccccc1 | inactive | 
5 | Cc1nc(-c2ccccn2)ncc1C(=O)Nn1cc(C)c2cc(F)ccc21 | inactive | 
6 | CC[C@H](C)C(=O)O[C@H]1C[C@H](O)C=C2C=C[C@H](C)[C@H](CC[C@@H](O)C[C@@H](O)CC(=O)O)[C@H]21 | inactive | 
7 | CCCCCCCCCC | inactive | 
8 | Cc1cccc(O)c1C | inactive | 
9 | CCCCCCCC1CCC(=O)O1 (stereo not given) | inactive | 
10 | CCc1cccc(CC)c1N | inactive | 
11 | Cc1nccn1-c1ccc(Sc2cccc(C3(C(N)=O)CCOCC3)c2)cc1 |  | 10.3 µM (active)
12 | CCCCCCCCN(C)C | inactive | 
13 | C[Si](C)(C)C(F)(F)C(F)(F)C(F)(F)F | inactive | 
14 | NC(=O)NN=Cc1ccc([N+](=O)[O-])o1 | inactive | 
15 | OCc1ccccc1 | inactive | 
16 | OC(Cn1cncn1)(Cn1cncn1)c1ccc(F)cc1F | inactive | 
17 | OC[C@H]1O[C@@H]2O[C@H]3[C@H](O)[C@@H](O)[C@@H](O[C@H]4[C@H](O)[C@@H](O)[C@@H](O[C@H]5[C@H](O)[C@@H](O)[C@@H](O[C@H]6[C@H](O)[C@@H](O)[C@@H](O[C@H]7[C@H](O)[C@@H](O)[C@@H](O[C@H]1[C@H](O)[C@H]2O)O[C@@H]7CO)O[C@@H]6CO)O[C@@H]5CO)O[C@@H]4CO)O[C@@H]3CO | inactive | 
18 | OCCOCCOCCO | inactive | 
19 | C=CN1CCCC1=O | inactive | 
20 | OCc1c[nH]c2ccccc12 | inactive | 

Row | Compound | outcome | AC50
21 | CC(C)c1nnc2ccc(-c3ocnc3-c3cc(F)ccc3F)cn12 | inactive | 
22 | OCCNCCO | inactive | 
23 | O=S(=O)(O)c1ccc(N=Nc2c(O)ccc3cc(S(=O)(=O)O)ccc23)cc1 | inactive | 
24 | CCCCCCOC(=O)CC(CC(=O)OCCCCCC)(OC(=O)CCC)C(=O)OCCCCCC | inactive | 
25 | CCCC(CCC)C(=O)O | inactive | 
26 | COc1cc2c(c(OC)c1OC)-c1ccc(OC)c(=O)cc1[C@@H](NC(C)=O)CC2 | inactive | 
27 | CCCCCCCCCCCCCCO | inactive | 
28 | FC(F)(F)COC(OCC(F)(F)F)OCC(F)(F)F | inactive | 
29 | Cn1c(=O)c2[nH]cnc2n(C)c1=O | inactive | 
30 | CCCOc1ccc(S(=O)(=O)N2CCN(CC)CC2)cc1-c1nc2c(CC)n(Cc3ccccn3)nc2c(=O)[nH]1 | inactive | 
31 | CCCCC(CC)C(=O)OCCOCCOCCOC(=O)C(CC)CCCC (stereo not given) | inactive | 
32 | c1ccc(C(O[C@@H]2CCCN(CCc3ccc4c(c3)OCO4)C2)c2ccccc2)cc1 | inactive | 
33 | c1ccc2cc3ccccc3cc2c1 | inactive | 
34 | CCc1ccc(O)c(C(C)(C)C)c1 | inactive | 
35 | CC1(C)C(=O)N(Cl)C(=O)N1Cl | inactive | 
36 | COS(C)(=O)=O | inactive | 
37 | Cn1cc[nH]c1=S | inactive | 
38 | c1ccc2c(c1)-c1cccc3c1c-2cc1ccccc13 | inactive | 
39 | FC(F)C(F)(F)COCC1CO1 (stereo not given) | inactive | 
40 | CCN(CC)C(=S)SSC(=S)N(CC)CC |  | 22.6 µM (active)
